From PubChem BioAssay (NCI)
About 83,000 compounds went through this panel and 20% of them were active in at least one assay; those are over-represented in the sample as a whole.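 Results are percent growth after 48 hours of single-concentration exposure. 100 means growth as in untreated cells, lower positive values show inhibition; negative values down to -100 show cell death.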 A number with no mark means an inactive call. How the source made its calls: active means growth percent below 10; inactive means the rest.

What follows are compounds tested on SN12C renal (assay: NCI-60 one-dose screen, 48 h (100 = growth as untreated, 0 = no growth, -100 = all killed)). Conditions: 10 µM unless noted.
With COc1ccc2c(c1)c(-c1noc(-c3cn(C)c4ncc(F)cc34)n1)cn2C the growth was 52.7%. With O=C(N/N=C\c1cc(Cl)ccc1O)N/N=C/c1cc(Cl)ccc1O the growth was 66.8%. O=C(O)c1ccccc1C(F)(F)F gave a growth of 90.9%. For CS(=O)(=O)c1cccnn1, the growth was 89.1%. O=C(Nc1ccc(Oc2ccc(F)cc2)c(Cl)c1)c1cccnn1 showed a growth of 63.8%. CCC(Br)(CC)C(=O)c1ccc(OCC(=O)O)c(Cl)c1Cl was tested, and the growth was 89.1%. With NC(=O)c1cccc(-c2ccc(S(=O)(=O)Nc3ccc4c(c3)N(C(=O)C3CC3)CCC4)cc2)c1 the growth was 52.1%. In the case of C#CCC(C(=O)OCC)C(=O)OCC, the growth is reported as 109%. With O=[N+]([O-])c1cc(CCl)ccc1OCCBr the growth was 99.7%. In the case of O=C(O)c1cn(C2CC2)c2cc(N3CCN(Cc4cc(Cl)ccc4O)CC3)c(F)cc2c1=O, the growth is reported as 65.3%. Work on Cc1ccc(C2=C/C(=C/c3ccc(Br)cc3)C(=O)N2CCc2ccc(S(N)(=O)=O)cc2)cc1 yielded a growth of 95.9%. Work on COc1ccc(C(=O)/C=C/c2ccccn2)c(O)c1 yielded a growth of 77.8%. With Cc1cc(C)c(S(=O)(=O)/N=c2/n(-c3ccccc3)nc3n2CCN3C2=NCCN2)c(C)c1 the growth was 79.8%. Cc1ccc(S(=O)(=O)n2cc(C(=O)C(=O)N3CCCCC3)c3ccccc32)cc1 showed a growth of 85.3%. Compound COc1cc(C)cc2oc3oc(=N)c(C(=O)c4ccccc4)cc3c(=O)c12 has a growth of 101%. COc1ccc(OC)c([N+](=O)[O-])c1C(=O)CNC(C)=O showed a growth of 100%.
